Structures are written as SMILES. Calls of active or inactive are those of the source. Entries that show only a call come without a potency. Calls come from the whole dose curve; as a rule, active = well fitted cell-killing curve with a large enough effect; inconclusive = small, poorly fitted or top-dose-only effect; inactive = flat fitted curve, though single readings scatter.
Potency is the fitted concentration of half-maximal effect.

A short description of the assay: MultiTox-Fluor Cytotoxicity Assay - LYMP1-003 - Live Cells (AID 962). The conditions noted are these: LYMP1-003 lymphoblastoid cells, MultiTox-Fluor live-cell protease fluorescence; series mostly up to 92.2 µM. From the text: NIH Chemical Genomics Center [NCGC]
NIH Molecular Libraries Screening Centers Network [MLSCN]
National Institutes of Environmental Health Sciences [NIEHS]
National Toxicology Program [NTP]
We have developed a 1536-well cell-based assay for quantitative high throughput screening (qHTS) against a number of cell lines to determine in vitro cytotoxicity of small molecules. This particular assay uses a human lymphoblastoid cell line (LYMP1-003) purchased from Coriell Institute.
NCGC Assay Protocol Summary:
The MultiTox-Fluor Cytotoxicity Assay (Promega) is a homogeneous method to simultaneously measure the relative number of live and dead cells in culture by detecting changes in cell membrane integrity. There are two fluorogenic peptide substrates in the assay reagent. Viable cells are determined when the cell-permeant substrate (GF-AFC) enters the cell and is cleaved by protease from live cells resulting in liberated fluorophore. This live-cell protease activity restricted to viable cells is proportional to cell number. The dead cells are determined by using fluorogenic cell-impermeant peptide substrate (bis-AAF-R110) which cleaved by dead cell proteases leaking from damaged cell membrane.
Using the MultiTox-Fluor Cytotoxicity Assay, the relative number of live cells was measured in the lymphoblastoid cell line with complete culture medium following compound treatment for 16 hours. The assay was performed in opaque black Kalypsys 1536-well plates. In the screen, tetraoctylammonium bromide was used as positive control. Library compounds were measured for their ability to cause acute toxicity in the cell line, as reflected by a decrease in live cell protease activity, in a concentration-dependent manner. […] AC50 values were determined from concentration-response data modeled with the standard Hill equation.
qHTS protocol for MultiTox-Fluor Cytotoxicity assay
[Step] [Parameter] [Value] [Description]
1. Reagent; 5 uL; 2500 lymphoblastoid cells/well
2. Time; 5 hr; 37 C incubation
4. Controls; 23 nL; Tetraoctylammonium bromide 6.4pM to 92 uM
5. Time; 16 hr; 37 C incubation
6. Reagent; 5 uL; MuliTox-Fluor Assay reagent
7. Time; 60 min; Room Temperature
8. Detection; live-cell fluorescence (Ex/Em=405/510); EnVision plate reader
Keywords: cell viability, cytotoxicity, lymphoblastoid cell line, fluorescence, NTPHTS, NTPHTS_NCGC, NIEHS, EPA, DSSTox, MLSMR, MLSCN, NIH Roadmap, qHTS, NCGC
Take `NC(=NCCCCCCN=C(N)/N=C(\N)Nc1ccc(Cl)cc1)/N=C(\N)Nc1ccc(Cl)cc1`: the Potency was 50.1 µM (active). To `C[C@]12CC[C@@H]3c4ccc(O)cc4CC[C@H]3[C@@H]1CC[C@@H]2O` belongs “inactive”; to `CN(C)/N=N/c1nc[nH]c1C(N)=O`, “inactive”.

Turning to `CC/C(=C(/CC)c1ccc(O)cc1)c1ccc(O)cc1`, the Potency result was “inactive”. To `C=CCc1ccc(O)c(OC)c1` belongs “inactive”; to `COC1=CC(=O)C[C@@H](C)[C@]12Oc1c(Cl)c(OC)cc(OC)c1C2=O`, “inactive”; to `Oc1ccc(Cl)cc1Sc1cc(Cl)ccc1O`, “inactive”. As to `COc1cccc2c1C(=O)c1c(O)c3c(c(O)c1C2=O)C[C@@](O)(C(C)=O)C[C@@H]3O[C@H]1C[C@H](N)[C@H](O)[C@H](C)O1`, the Potency is 0.501 µM (active). `Oc1ccc(O)cc1`: the Potency is 50.1 µM (active).

Consider `CC(=O)Oc1ccc(C(c2ccc(OC(C)=O)cc2)c2ccccn2)cc1`, for which the Potency result is “inactive”.

Take `Nc1ccc(C(=O)O)cc1`: the Potency result is “inactive”. `CC(=O)O[C@]1(C(C)=O)CC[C@H]2[C@@H]3C[C@H](C)C4=CC(=O)CC[C@]4(C)[C@H]3CC[C@@]21C`: the Potency entry was “inactive”. In the case of `CC(O)C(=O)O` (stereo not given), the Potency result is “inactive”. Consider `COc1cccc2c1C(=O)c1c(O)c3c(c(O)c1C2=O)C[C@@](O)(C(=O)CO)C[C@@H]3O[C@H]1C[C@H](N)[C@H](O)[C@H](C)O1`, for which the Potency is 0.794 µM (active). With `C=C(CC)C(=O)c1ccc(OCC(=O)O)c(Cl)c1Cl`, the Potency result was “inactive”.

For the compound `CCCCCCc1ccc(O)cc1O`, the Potency entry is “inactive”. The entry for `O=c1ccc2ccccc2o1` is “inactive”.

For the compound `O=C1OC(c2ccc(O)cc2)(c2ccc(O)cc2)c2ccccc21`, the Potency result is “inactive”. As for `Oc1c(Cl)cc(Cl)cc1Sc1cc(Cl)cc(Cl)c1O`, the Potency entry is “inactive”. To `O=C(O)CCCCC(=O)O` belongs “inactive”.

For the origin of these results see PubChem BioAssay (NCATS).
